Among the data in ChEMBL document CHEMBL2218924, “A broad activity screen in support of a chemogenomic map for kinase signalling research and drug discovery” (Biochem J, 2013) are residual activity values, retold here.

Each structure is given as a SMILES string.

For assay [1], the target named is T1, Serine/threonine-protein kinase TBK1 (Homo sapiens) (UniProt Q9UHD2).
T1 sequence (whole entry): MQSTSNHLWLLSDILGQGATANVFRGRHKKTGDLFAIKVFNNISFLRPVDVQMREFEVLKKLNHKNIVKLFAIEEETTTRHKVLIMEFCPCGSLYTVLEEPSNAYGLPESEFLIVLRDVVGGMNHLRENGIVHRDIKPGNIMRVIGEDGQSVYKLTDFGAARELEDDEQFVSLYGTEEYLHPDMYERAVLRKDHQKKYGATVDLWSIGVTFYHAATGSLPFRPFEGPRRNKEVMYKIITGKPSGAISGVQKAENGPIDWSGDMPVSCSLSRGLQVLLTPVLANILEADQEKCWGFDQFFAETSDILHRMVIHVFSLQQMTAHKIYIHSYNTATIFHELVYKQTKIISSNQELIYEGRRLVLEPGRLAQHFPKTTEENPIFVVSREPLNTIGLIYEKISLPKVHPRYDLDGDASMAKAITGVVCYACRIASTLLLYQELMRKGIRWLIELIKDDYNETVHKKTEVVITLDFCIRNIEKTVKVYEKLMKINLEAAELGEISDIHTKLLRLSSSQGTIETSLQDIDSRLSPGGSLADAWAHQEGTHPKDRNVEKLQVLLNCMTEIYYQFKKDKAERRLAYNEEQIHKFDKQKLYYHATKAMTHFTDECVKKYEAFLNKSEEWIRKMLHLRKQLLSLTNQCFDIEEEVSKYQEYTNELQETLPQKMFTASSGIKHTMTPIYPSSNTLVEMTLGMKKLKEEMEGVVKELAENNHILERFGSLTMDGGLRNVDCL
To be noted: at 10 µM.

The target of assay [2] is T2, TGF-beta receptor type-1 (Homo sapiens) (UniProt P36897).
T2 sequence (whole entry): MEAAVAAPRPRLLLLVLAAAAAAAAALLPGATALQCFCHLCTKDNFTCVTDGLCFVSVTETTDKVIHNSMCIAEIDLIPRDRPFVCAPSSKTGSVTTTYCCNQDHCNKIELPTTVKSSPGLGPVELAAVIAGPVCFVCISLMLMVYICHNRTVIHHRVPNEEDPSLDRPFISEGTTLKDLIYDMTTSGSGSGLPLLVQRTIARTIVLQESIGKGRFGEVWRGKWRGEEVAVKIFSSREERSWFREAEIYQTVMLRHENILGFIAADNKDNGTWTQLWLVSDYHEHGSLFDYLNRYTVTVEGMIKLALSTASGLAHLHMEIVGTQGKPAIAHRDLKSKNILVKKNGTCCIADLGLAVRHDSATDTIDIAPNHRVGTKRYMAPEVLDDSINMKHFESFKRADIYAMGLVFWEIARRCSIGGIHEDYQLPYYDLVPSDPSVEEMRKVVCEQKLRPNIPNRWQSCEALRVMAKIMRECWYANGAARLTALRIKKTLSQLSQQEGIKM
Particulars: at 1 µM.

Assay [3] has as its target T2, TGF-beta receptor type-1 (Homo sapiens). To be noted: at 10 µM.
Assay [4] has as its target Insulin-like growth factor 1 receptor (Homo sapiens) (UniProt P08069). To be noted: at 1 µM.
The target is the same in assay [5]. Particulars: at 10 µM.
Assay [6] addresses T3, Inhibitor of nuclear factor kappa-B kinase subunit alpha (Homo sapiens) (UniProt O15111).
T3 sequence (whole entry): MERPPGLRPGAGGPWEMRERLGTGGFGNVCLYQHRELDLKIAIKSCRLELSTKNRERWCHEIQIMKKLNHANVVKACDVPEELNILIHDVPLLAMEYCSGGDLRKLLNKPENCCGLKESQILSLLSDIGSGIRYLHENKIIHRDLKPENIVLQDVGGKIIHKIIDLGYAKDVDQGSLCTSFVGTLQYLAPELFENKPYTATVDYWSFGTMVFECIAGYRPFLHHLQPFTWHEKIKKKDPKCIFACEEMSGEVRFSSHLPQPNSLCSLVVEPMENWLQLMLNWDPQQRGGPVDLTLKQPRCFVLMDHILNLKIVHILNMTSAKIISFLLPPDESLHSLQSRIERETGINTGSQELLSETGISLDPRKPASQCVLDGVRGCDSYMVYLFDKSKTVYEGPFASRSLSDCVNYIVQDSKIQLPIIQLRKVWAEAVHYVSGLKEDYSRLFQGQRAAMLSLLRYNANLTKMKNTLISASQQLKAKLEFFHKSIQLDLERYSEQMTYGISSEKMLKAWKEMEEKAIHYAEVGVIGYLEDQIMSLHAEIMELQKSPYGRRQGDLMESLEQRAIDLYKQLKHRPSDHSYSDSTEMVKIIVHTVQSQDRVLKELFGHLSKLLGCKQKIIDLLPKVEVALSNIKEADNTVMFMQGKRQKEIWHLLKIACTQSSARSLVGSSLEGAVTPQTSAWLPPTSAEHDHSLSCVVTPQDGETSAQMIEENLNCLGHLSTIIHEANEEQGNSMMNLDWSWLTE
To be noted: at 1 µM.

In assay [7] the target is T3, Inhibitor of nuclear factor kappa-B kinase subunit alpha (Homo sapiens). Particulars: at 10 µM.
Assay [8] addresses T4, Inhibitor of nuclear factor kappa-B kinase subunit beta (Homo sapiens) (UniProt O14920).
T4 sequence (whole entry): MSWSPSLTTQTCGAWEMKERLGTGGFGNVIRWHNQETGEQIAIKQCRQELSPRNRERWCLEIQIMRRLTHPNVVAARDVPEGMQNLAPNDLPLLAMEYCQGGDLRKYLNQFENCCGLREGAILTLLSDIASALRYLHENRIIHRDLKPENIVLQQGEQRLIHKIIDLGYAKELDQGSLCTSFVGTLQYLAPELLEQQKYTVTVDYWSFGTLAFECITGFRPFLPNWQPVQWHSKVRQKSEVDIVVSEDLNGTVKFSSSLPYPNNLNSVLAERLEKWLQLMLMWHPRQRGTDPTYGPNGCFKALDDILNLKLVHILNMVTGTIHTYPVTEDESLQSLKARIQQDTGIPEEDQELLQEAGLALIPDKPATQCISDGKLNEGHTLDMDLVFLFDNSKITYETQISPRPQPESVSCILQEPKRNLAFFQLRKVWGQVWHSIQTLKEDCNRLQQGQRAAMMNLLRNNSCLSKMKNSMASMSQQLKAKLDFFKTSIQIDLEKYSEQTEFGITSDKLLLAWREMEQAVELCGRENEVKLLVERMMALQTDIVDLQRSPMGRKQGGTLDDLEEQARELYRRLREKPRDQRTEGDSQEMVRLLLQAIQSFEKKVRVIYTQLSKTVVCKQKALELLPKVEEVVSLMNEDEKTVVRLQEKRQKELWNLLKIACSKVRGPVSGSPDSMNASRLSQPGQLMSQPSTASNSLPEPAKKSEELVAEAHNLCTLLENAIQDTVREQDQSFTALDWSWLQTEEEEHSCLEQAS
To be noted: at 1 µM.

Assay [9] concerns the target T4, Inhibitor of nuclear factor kappa-B kinase subunit beta (Homo sapiens). To be noted: at 10 µM.
For assay [10], the target named is Insulin receptor (Homo sapiens) (UniProt P06213). To be noted: at 1 µM.
Chain of Insulin receptor (Homo sapiens) (P06213 28-758 limits assumed): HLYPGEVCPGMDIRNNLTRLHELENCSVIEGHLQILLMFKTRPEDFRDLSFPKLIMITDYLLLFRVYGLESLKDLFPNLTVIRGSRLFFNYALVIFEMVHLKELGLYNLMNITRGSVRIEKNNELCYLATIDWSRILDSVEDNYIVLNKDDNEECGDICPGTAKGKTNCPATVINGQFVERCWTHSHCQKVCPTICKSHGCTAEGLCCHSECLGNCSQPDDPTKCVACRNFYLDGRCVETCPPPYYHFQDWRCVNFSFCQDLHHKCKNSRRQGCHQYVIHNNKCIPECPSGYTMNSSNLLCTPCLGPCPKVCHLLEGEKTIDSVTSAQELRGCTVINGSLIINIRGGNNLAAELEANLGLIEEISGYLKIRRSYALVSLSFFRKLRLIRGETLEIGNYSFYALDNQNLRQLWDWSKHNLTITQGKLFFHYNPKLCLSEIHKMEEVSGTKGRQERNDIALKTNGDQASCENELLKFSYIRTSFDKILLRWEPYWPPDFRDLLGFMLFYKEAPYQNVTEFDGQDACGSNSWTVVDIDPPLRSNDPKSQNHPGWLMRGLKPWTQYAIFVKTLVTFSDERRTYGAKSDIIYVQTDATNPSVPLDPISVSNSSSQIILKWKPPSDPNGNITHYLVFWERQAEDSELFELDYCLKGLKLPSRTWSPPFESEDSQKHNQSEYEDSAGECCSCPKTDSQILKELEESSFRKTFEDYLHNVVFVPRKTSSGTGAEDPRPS
Chain of Insulin receptor (Homo sapiens) (P06213 763-1382 limits assumed): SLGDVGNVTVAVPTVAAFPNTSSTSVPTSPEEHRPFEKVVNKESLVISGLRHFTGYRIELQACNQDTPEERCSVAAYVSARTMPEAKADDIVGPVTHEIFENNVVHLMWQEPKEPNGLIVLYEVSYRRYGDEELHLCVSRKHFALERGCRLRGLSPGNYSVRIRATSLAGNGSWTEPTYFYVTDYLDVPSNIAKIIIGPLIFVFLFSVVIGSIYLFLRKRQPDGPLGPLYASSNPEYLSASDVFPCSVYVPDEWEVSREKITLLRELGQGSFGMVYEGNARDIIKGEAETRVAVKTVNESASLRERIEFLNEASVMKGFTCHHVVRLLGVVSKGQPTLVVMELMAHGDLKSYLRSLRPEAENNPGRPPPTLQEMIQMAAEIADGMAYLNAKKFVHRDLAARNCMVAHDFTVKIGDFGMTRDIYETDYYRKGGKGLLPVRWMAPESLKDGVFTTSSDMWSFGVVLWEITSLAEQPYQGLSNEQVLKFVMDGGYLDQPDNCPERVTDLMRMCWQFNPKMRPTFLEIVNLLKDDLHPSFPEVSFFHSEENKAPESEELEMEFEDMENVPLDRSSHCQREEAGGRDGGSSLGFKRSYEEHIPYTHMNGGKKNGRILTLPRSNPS

Chain of Insulin-like growth factor 1 receptor (Homo sapiens) (P08069 31-736 limits assumed): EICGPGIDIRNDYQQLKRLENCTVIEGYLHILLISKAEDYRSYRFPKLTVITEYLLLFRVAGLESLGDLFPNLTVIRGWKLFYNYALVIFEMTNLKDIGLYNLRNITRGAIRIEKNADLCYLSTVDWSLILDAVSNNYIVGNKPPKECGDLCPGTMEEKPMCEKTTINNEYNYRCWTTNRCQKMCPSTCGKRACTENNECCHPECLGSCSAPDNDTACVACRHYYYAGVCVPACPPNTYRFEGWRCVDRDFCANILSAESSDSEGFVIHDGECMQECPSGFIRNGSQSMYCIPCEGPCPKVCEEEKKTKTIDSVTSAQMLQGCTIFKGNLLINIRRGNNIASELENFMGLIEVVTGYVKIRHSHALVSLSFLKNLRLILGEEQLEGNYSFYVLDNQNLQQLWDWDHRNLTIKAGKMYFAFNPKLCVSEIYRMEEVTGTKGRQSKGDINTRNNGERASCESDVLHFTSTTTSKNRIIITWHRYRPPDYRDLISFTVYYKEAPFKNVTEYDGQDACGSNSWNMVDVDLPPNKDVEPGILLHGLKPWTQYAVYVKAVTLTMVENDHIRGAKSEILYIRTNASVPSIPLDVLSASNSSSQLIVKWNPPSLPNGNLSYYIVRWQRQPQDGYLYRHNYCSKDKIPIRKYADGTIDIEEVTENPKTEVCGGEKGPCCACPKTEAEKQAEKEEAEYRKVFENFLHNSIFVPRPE
Chain of Insulin-like growth factor 1 receptor (Homo sapiens) (P08069 741-1367 limits assumed): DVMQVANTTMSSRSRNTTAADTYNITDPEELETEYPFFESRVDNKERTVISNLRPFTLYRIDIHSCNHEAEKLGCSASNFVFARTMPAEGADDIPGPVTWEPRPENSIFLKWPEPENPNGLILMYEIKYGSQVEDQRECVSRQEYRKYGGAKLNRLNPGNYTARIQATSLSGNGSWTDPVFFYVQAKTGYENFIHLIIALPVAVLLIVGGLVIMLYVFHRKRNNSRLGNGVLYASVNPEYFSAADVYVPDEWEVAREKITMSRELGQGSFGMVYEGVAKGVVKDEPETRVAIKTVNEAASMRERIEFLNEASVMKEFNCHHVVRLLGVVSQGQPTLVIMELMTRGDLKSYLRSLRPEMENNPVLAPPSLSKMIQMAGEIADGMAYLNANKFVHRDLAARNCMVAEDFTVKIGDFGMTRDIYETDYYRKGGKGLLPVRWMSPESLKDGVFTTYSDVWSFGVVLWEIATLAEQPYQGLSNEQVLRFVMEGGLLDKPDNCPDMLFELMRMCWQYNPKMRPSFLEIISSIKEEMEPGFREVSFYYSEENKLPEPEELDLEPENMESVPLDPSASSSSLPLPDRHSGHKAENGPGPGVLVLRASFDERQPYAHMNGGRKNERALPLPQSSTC

`Oc1n[nH]c2nnc(-c3c(-c4ccccc4)nn4ccccc34)cc12`: the residual activity (in general, the signal under treatment as a percentage of the control signal) in assay [1] is 60%; in [2], 84%; in assay [3] it was 74%; in [4] it was 84%; in assay [5], 91%; in assay [6], 102%. For the same compound, the residual activity is 92% in assay [7], 97% in assay [8], 93% in [9] and 47% in [10].
